The values that follow come from PubChem BioAssay (NCI).

Values joined by “and” are separate entries in the source; they are usually repeats but may differ in a detail not shown here. Equal entries are not always repeated. Compounds without any hit were thinned out: in the full panel of roughly 83,000, 20% have a hit.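 In brief: 96-well plates, 48 h treatment, single concentration, percent growth endpoint.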 Unmarked numbers belong to inactive results. Active and inactive are the calls of the source. Rule for the calls: active = growth percent below 10; inactive = the rest.

This assay relates to MDA-MB-468 breast. As to the kind of experiment: NCI-60 one-dose screen, 48 h (100 = growth as untreated, 0 = no growth, -100 = all killed). The note with it: 10 µM unless noted.
Turning to `COC(=O)c1c[n+]([O-])ccc1OC`, the growth was 106%.
With `NC(=O)c1c(NC(=O)c2cccc(C(F)(F)F)c2)sc2c1CCC(=O)C2`, the growth was -38.1% (active).
As for `CC(C)C(C)C(N)C(=O)O` (stereo not given), the growth is 107%.
With `COc1ccc(-c2cc(C(=O)N3N=C(c4ccc(N)cc4)CC3c3ccc(Cl)cc3)c3cc(OC)ccc3n2)cc1` (stereo not given), the growth was 95.8%.
The figure for `CS(=O)(=O)c1cccc(Nc2ncc3cc(-c4ccccc4Cl)ccc3n2)c1` is 13.1%; for `S=C=NP1(N=C=S)=NP(N=C=S)(N=C=S)=NP(N=C=S)(N=C=S)=NP(N=C=S)(N=C=S)=N1` (stereo not given) it is 107%; for `COc1cc(C=O)ccc1OC1OC(COC(C)=O)C(OC(C)=O)C(OC(C)=O)C1OC(C)=O` (stereo not given) it is 100%.
Consider `Nc1nc(Nc2ccccc2SSc2ccccc2Nc2nc(N)nc(-c3cccc(Br)c3)n2)nc(-c2cccc(Br)c2)n1`, for which the growth is 95.4%.
Regarding `COc1ccccc1NC(=O)c1sc2nc3c(cc2c1N)C(=O)CCC3`, the growth is 23.4%.
The figure for `COc1cc2c(=O)n(CCN)c3c4cc5c(cc4ccc3c2cc1OC)OCO5` is -31.7% (active); for `Nc1cc(Cl)c(S(N)(=O)=O)cc1S(N)(=O)=O` it is 99.3%; for `COc1cccc2nc3n(c12)C(c1c(F)cccc1F)SC3` (stereo not given) it is 89.2%.
Consider `C=C(C)[C@@H]1CC[C@]2(C(=O)NCCCN(CCC#N)CCC#N)CC[C@]3(C)[C@H](CC[C@@H]4[C@@]5(C)CCC(=O)C(C)(C)[C@@H]5CC[C@]43C)[C@@H]12`, for which the growth was 116% and 90.6%.
With `CSc1ccc(N=C=C(c2ccccc2)c2ccccc2)cc1`, the growth was 97.1%.
The figure for `COc1ccc(/C=N\Nc2nc(SCC(C)C)nc(-c3ccc(OC)cc3)c2C#N)cc1` is 71.8%.
The figure for `O=C(Nc1cccc(C2=NCCN2)c1)c1ccc(-c2ccc(C(=O)Nc3cccc(C4=NCCN4)c3)cc2)cc1` is 62%; for `O=C1/C(=C/c2ccc([N+](=O)[O-])cc2)COc2ccc(O)cc21` it is 77.3%; for `COc1ccc(-c2nnc(SCC(=O)Nc3ccc(/C(C)=N\O)cc3)n2-c2ccccc2)cc1OC` it is 78.5%.
Regarding `C#COc1cccc(Nc2ncnc3cc(NC(=O)[C@H](C)Cl)ccc23)c1`, the growth was -11.4% [6.25 µM] (active).
On to `O=C1/C(=C/c2ccccc2F)CN(C(=O)C(Cl)Cl)C/C1=C\c1ccccc1F`, for which the growth is -32.4% (active).
The figure for `O=C(C(=O)N1CCCC1)c1cn(CCCn2cc(C(=O)C(=O)N3CCCC3)c3cc(Br)ccc32)c2ccc(Br)cc12` is 70.4%; for `CC(=O)C(CO)C(=O)Nc1ccccc1` (stereo not given) it is 104%; for `CCc1c(C)c2ccc(OCC(=O)N=Nc3c(O)[nH]c4ccccc34)c(C)c2oc1=O` it is 18.9%.
The figure for `c1ccc(C2CC(c3cccc(Nc4ccncc4)c3)=NN2c2ccccc2)cc1` (stereo not given) is 24.2%; for `CC(=O)N1CCN(CCNC(=O)n2cc(-c3ccncc3)c(-c3cc(O)cc(Cl)c3)n2)CC1` it is 32.4%; for `Clc1ccc(-c2nc(-c3cccs3)no2)c(Cl)c1` it is 8.37% (active).
In the case of `CCCCCSB(SCCCCC)c1ccccc1`, the growth was 102%.
For the molecule `CCOCCNc1ccc(S(=O)(=O)c2ccc(N)cc2)cc1N`, the growth was 95.9%.
As to `COc1cc2nc(Nc3cccc(Cl)c3)nc(N)c2cc1OC`, the growth was 26.8%.
Regarding `CC(C)C(C(=O)CCN(C)C)c1ccc(Cl)cc1` (stereo not given), the growth is 78.6%.
The figure for `COc1cc(-c2csc(NC(=O)Nc3ccc(Cl)cc3Cl)n2)cc(OC)c1OC` is 17.7%.
For `CC1=C/C(=N\N=C2/C=C(C)CC(C)(C)C2)CC(C)(C)C1`, the growth is 98.5%.
The figure for `O=C(Nc1ccc(NCCN2CCOCC2)nc1)c1ccc([N+](=O)[O-])cc1` is 104%.
The figure for `ClC1(Cl)C2CCCCCCC21` (stereo not given) is 118%; for `CCOC(=O)c1[nH]c(C)c(C(=O)O)c1C` it is 108%.
The figure for `C/C(O)=C(/C=N\C(=S)Nc1ccc(S(=O)(=O)Nc2nccs2)cc1)C(=O)Nc1ccccc1C` is 82%; for `COc1ccc(-n2c(=O)sc3c(Cl)nc(C)nc32)c(OC)c1` it is 57.8%.
Take `c1ccc(-c2n(Cc3ccc4ccccc4c3)c3ccccc3[n+]2Cc2ccc3ccccc3c2)cc1`: the growth is -35.4% (active).
In the case of `CCOC(=O)c1sc(Nc2ncccn2)nc1-c1ccccn1`, the growth is 10.4%.
The figure for `CCOc1ccc(C(CN2CCOCC2)C(C)=O)cc1OC` (stereo not given) is 13.9%.
